Among the test systems are DU-145 prostate; K-562 leukemia; MALME-3M melanoma; MDA-MB-231 breast; RXF 393 renal; SF-268 CNS; SF-295 CNS; SF-539 CNS; UACC-257 melanoma; M14 melanoma; HCT-15 colon; HT29 colon; SNB-75 CNS; SNB-19 CNS; U251 CNS; PC-3 prostate; SK-MEL-5 melanoma; UACC-62 melanoma; SK-MEL-28 melanoma; LOX IMVI melanoma.
Holding throughout (test): NCI-60 one-dose screen, 48 h (100 = growth as untreated, 0 = no growth, -100 = all killed)
Common to all, as to conditions: 10 µM unless noted

About 83,000 compounds went through this panel and 20% of them were active in at least one assay; those are over-represented in the sample as a whole.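 Values shown are percent growth following 48 h exposure of cells in 96-well plates to a single concentration of compound; below 10 was considered active.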 Unmarked numbers belong to inactive results. Active and inactive are the calls of the source.

Regarding `O=S(=O)(Nc1ccc(-c2nc(-c3cccc(OCCN4CCOCC4)c3)c(-c3ccnc(Br)c3)[nH]2)cc1)c1ccccc1`, the growth in the assay with DU-145 prostate was 59.5%; with K-562 leukemia it was 3.42% (active); in the assay with MALME-3M melanoma, 44%; in the assay with MDA-MB-231 breast, 36.8%; in the assay with RXF 393 renal, -15.1% (active); in the assay with SF-268 CNS, 41.3%. In addition, the growth with SF-295 CNS was 2.79% (active); with SF-539 CNS, 38.1%; in the assay on UACC-257 melanoma it was 53.1%; in the assay with M14 melanoma, 36.8%; with HCT-15 colon it was 8.1% (active); in the assay on HT29 colon it was 2.67% (active). Also, the growth in the assay on SNB-75 CNS is 6.55% (active); in the assay on SNB-19 CNS, 48.2%; in the assay with U251 CNS, 35.2%; with PC-3 prostate, 15.9%; in the assay on SK-MEL-5 melanoma, 37.5%; in the assay on UACC-62 melanoma, 28.7%. In the assay on SK-MEL-28 melanoma, the growth is 38.7%.
Turning to `CCOC(=O)CC1C(COC(=O)NC)OC(n2cnc3c(NC(=O)Nc4ccccc4)ncnc32)C1O[Si](C)(C)C(C)(C)C` (configuration not stated), the growth in the assay with DU-145 prostate was 58.7%; in the assay with K-562 leukemia, 28.7%; in the assay with MALME-3M melanoma it was 53.5%; in the assay on MDA-MB-231 breast it was 71.7%; in the assay on RXF 393 renal, 35%; in the assay with SF-268 CNS it was 59.9%. Moreover, the growth in the assay on SF-295 CNS is 66.1%; with SF-539 CNS it was 33.4%; in the assay on UACC-257 melanoma it was 59.2%; in the assay with M14 melanoma it was 57.1%; with HCT-15 colon, 52.2%; with HT29 colon it was 8.8% (active). The growth was 45.4% in the assay with SNB-75 CNS; 99.1% in the assay with SNB-19 CNS; 52% with U251 CNS; 32.4% in the assay with PC-3 prostate; 23.5% in the assay on SK-MEL-5 melanoma; 65.1% with UACC-62 melanoma. The growth is 48.6% with LOX IMVI melanoma and 71.9% in the assay on SK-MEL-28 melanoma.
For `Cn1cc(-c2cc3ncnc(Nc4ccc(CC(=O)Nc5cc(C(C)(C)C)on5)cc4)c3s2)cn1`, the growth with DU-145 prostate was 29.9%; in the assay on K-562 leukemia it was 11.1%; in the assay with MALME-3M melanoma, 43.4%; in the assay with MDA-MB-231 breast, 34.4%; in the assay on RXF 393 renal, 19.3%; in the assay on SF-268 CNS, 31.6%. In addition, the growth is 49.9% with SF-295 CNS; 15.7% with SF-539 CNS; 59.3% in the assay on UACC-257 melanoma; 21.1% in the assay on M14 melanoma; 18.6% in the assay with HCT-15 colon; 27.4% in the assay with HT29 colon. The growth was 54% with SNB-75 CNS; 86.1% with SNB-19 CNS; 54.2% in the assay on U251 CNS; 47% in the assay on PC-3 prostate; 52.1% with SK-MEL-5 melanoma; 30% with UACC-62 melanoma. The growth in the assay on SK-MEL-28 melanoma is 44%.
With `CCCCOc1nc2c(C)cccc2cc1-c1cc(-c2ccc(Cl)cc2)nc(-c2ccc(Cl)cc2)c1`, the growth with DU-145 prostate was 109%; in the assay with K-562 leukemia, 91.2%; in the assay on MALME-3M melanoma, 95.5%; in the assay with MDA-MB-231 breast, 89.5%; in the assay on RXF 393 renal, 106%; in the assay with SF-268 CNS, 92.7%. Further, the growth with SF-295 CNS is 101%; with SF-539 CNS it was 96.8%; in the assay on UACC-257 melanoma it was 98.9%; in the assay with M14 melanoma, 101%; in the assay with HCT-15 colon, 103%; in the assay with HT29 colon, 103%. For the same compound, the growth is 106% with SNB-75 CNS; 92.3% in the assay on SNB-19 CNS; 100% in the assay with U251 CNS; 94.8% in the assay with PC-3 prostate; 103% in the assay on SK-MEL-5 melanoma; 97.8% in the assay with UACC-62 melanoma. The growth in the assay with SK-MEL-28 melanoma was 101%.
As for `O=c1c2cc(F)ccc2sc2c(NCCO)nc3ccccc3c12`, the growth is 112% in the assay on DU-145 prostate; 98.3% in the assay on K-562 leukemia; 120% in the assay on MALME-3M melanoma; 98.1% with MDA-MB-231 breast; 109% in the assay with RXF 393 renal; 103% with SF-268 CNS. In addition, the growth in the assay on SF-295 CNS is 104%; in the assay with SF-539 CNS, 99.9%; in the assay on UACC-257 melanoma, 104%; with M14 melanoma, 114%; with HCT-15 colon, 101%; in the assay on HT29 colon, 107%. For the same compound, the growth with SNB-75 CNS was 87%; in the assay on SNB-19 CNS it was 94%; in the assay with U251 CNS, 97.6%; in the assay on PC-3 prostate, 105%; with SK-MEL-5 melanoma it was 99.4%; in the assay with UACC-62 melanoma, 94.2%. For the same compound, the growth is 97.2% with LOX IMVI melanoma and 126% with SK-MEL-28 melanoma.
On to `COc1ccc(-c2[nH]c3ccc(OC)cc3c2/C=C(\C#N)S(=O)(=O)c2ccccc2)cc1`, for which the growth with DU-145 prostate is 17.3%; with K-562 leukemia it was 19.8%; with MALME-3M melanoma, 61.3%; in the assay on MDA-MB-231 breast, 14.9%; with RXF 393 renal, -7.82% (active); with SF-268 CNS, 33.8%. Further, the growth with SF-295 CNS was 10.6%; with SF-539 CNS, -37.8% (active); in the assay with UACC-257 melanoma it was 81.7%; with M14 melanoma, 25.3%; in the assay on HCT-15 colon, 22.6%; in the assay on HT29 colon it was 13.2%. The growth in the assay on SNB-75 CNS was 8.92% (active); in the assay on SNB-19 CNS, 31.1%; in the assay on U251 CNS, 24.8%; in the assay on PC-3 prostate, 24.8%; in the assay with SK-MEL-5 melanoma, -25.5% (active); with UACC-62 melanoma, 22%. The growth is 36.4% in the assay with LOX IMVI melanoma and 43.2% in the assay on SK-MEL-28 melanoma.
In the case of `Nc1nn(C(=O)Nc2ccc(Cc3ccccc3)cc2)c2ccc(Cl)cc12`, the growth in the assay on DU-145 prostate is 85.6%; in the assay on K-562 leukemia it was 3.86% (active); in the assay on MALME-3M melanoma, 55.9%; with MDA-MB-231 breast it was 59.7%; in the assay with RXF 393 renal, 93.3%; in the assay with SF-268 CNS, 81.4%. The growth with SF-295 CNS is 27%; in the assay with SF-539 CNS, -19.2% (active); in the assay with UACC-257 melanoma it was 42.1%; in the assay with M14 melanoma, 37.2%; in the assay with HCT-15 colon, 36.6%; in the assay on HT29 colon, 74%. Moreover, the growth in the assay on SNB-75 CNS is 122%; with SNB-19 CNS, 83.4%; in the assay on U251 CNS it was 65.9%; with PC-3 prostate, 74.7%; with SK-MEL-5 melanoma, 35.9%; in the assay on UACC-62 melanoma, 13.3%. In addition, the growth with LOX IMVI melanoma was 39%; in the assay with SK-MEL-28 melanoma it was 106%.

Source of the values: PubChem BioAssay (NCI).
